Experimental data from PubChem BioAssay (Tox21).
Records with an inconclusive call do not appear. Calls of active or inactive are those of the source. Unless noted, calls come from the whole dose curve.

Experiments:
[1] = qHTS assay to identify small molecule agonists of the vitamin D receptor (VDR) signaling pathway - cell viability counter screen (AID 743224; active = well fitted curve in the direction sought with a large enough effect in the repeat runs; an effect the other way counts as inactive or inconclusive; note: series mostly up to about 63 µM; nearly all actives have a fitted effect of over 50% in size)
Outline: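 Counter screen for cytotoxicity: VDR-bla cells at 2,000 cells/well, 16 h compound exposure, then CellTiter-Glo luminescence after the beta-lactamase measurement.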

[2] = qHTS assay to identify small molecule antagonists of the vitamin D receptor (VDR) signaling pathway - cell viability counter screen (AID 743225; active = well fitted curve in the direction sought with a large enough effect in the repeat runs; an effect the other way counts as inactive or inconclusive; note: nearly all actives have a fitted effect of over 50% in size)
Outline: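 In this counter screen, VDR-bla HEK 293T cells receive test compound plus 3 nM final calcitriol for 16 h at 37C. Room-temperature steps of 2 h with the beta-lactamase substrate, then 30 min with CellTiter-Glo, precede the luminescence read.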

[3] = qHTS assay to identify small molecule agonists of the NFkB signaling pathway (AID 1159509; active = well fitted curve in the direction sought with a large enough effect in the signal ratio in the repeat runs, not every such curve was filed as active; the % refers to the signal ratio; note: series mostly up to about 61 µM)
Outline: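 Beta-lactamase reporter assay run in quantitative high-throughput format on an NF-kB-responsive ME-180 line, with 5 hr compound treatment and a FRET-based blue/green fluorescence readout.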

[4] = qHTS assay to identify small molecule agonists of the NFkB signaling pathway - cell viability counter screen (AID 1159515); note: series mostly up to about 61 µM; nearly all actives have a fitted effect of over 55% in size
Outline: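 Counter screen run alongside the NFkB-bla agonist assay: ME-180 reporter cells exposed to compounds for 5 hr, then lysed with CellTiter-Glo in the same wells. Luminescence, read after 30 min, reflects viable cells.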

[5] = qHTS assay to identify small molecule agonists of the endoplasmic reticulum stress response signaling pathway (AID 1159516; active = well fitted activation curve with a large enough effect in the signal ratio in the repeat runs, not every such curve was filed as active; the % refers to the signal ratio)
Outline: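 For this screen, HeLa cells stably carrying beta-lactamase under the ER stress response element received test compounds, positive controls or DMSO for 5 hr at 37 C; B/G FRET substrate was then added and dual-wavelength emission recorded.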

[6] = qHTS assay to identify small molecule agonists of the endoplasmic reticulum stress response signaling pathway - cell viability counter screen (AID 1159517); note: series mostly up to about 61 µM; nearly all actives have a fitted effect of over 50% in size
Outline: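 Steps: seed 1,500 ESRE-bla HeLa cells per well; incubate overnight at 37 C, 5% CO2; add compounds in DMSO for 5 hr; run FRET substrate 2 hr RT; add CellTiter-Glo, wait 30 min, read luminescence.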

[7] = qHTS assay to identify small molecule antagonists of the retinoid-related orphan receptor gamma (ROR-gamma) signaling pathway - cell viability counter screen (AID 1159520; active = well fitted curve in the direction sought with a large enough effect in the repeat runs; an effect the other way counts as inactive or inconclusive; note: nearly all actives have a fitted effect of over 50% in size)
Outline: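 Tet-on ROR gamma CHO cells were given compounds for 2 hr, then doxycycline hyclate at 1 uM final, and incubated 16 hr at 37 C. Viability was measured as ATP content by CellTiter-Glo luminescence.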

[8] = molecular target: Nuclear receptor ROR-gamma (Homo sapiens) (UniProt P51449); experiment: qHTS assay to identify small molecule antagonists of the retinoid-related orphan receptor gamma (ROR-gamma) signaling pathway (AID 1159521; active = well fitted curve in the direction sought with a large enough effect in the repeat runs; an effect the other way counts as inactive or inconclusive; note: nearly all actives have a fitted effect of over 50% in size; note: potency is the fitted concentration of half-maximal effect)
Outline: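 Screening format: cell-based luciferase reporter in CHO cells with doxycycline-inducible RORγ. Compound pre-exposure lasts 2 h, doxycycline is 1 uM final, induction runs 16 h at 37 C, and ONE-Glo luminescence is read.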

[9] = qHTS assay to identify small molecule agonists of the AP-1 signaling pathway - cell viability counter screen (AID 1159525); note: nearly all actives have a fitted effect of over 55% in size
Outline: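 Same-well cytotoxicity counter screen of the Tox21 10K library in ME-180 cells. The readout is ATP-dependent luminescence after 5 h compound treatment. Data are normalised to DMSO and tetra n-octyl ammonium bromide controls.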

[10] = qHTS assay to identify small molecule agonists of the AP-1 signaling pathway (AID 1159526)

Measured: Potency

O=C(O)Cc1cc(I)c(Oc2cc(I)c(O)c(I)c2)c(I)c1
inactive: [1] | [2] | [3] | [4] | [5] | [6] | [7] | [8] | [9] | [10]

NC(=O)c1ncn([C@@H]2O[C@H](CO)[C@@H](O)[C@H]2O)c1O
inactive: [1] | [2] | [3] | [4] | [5] | [6] | [7] | [8] | [9] | [10]

NS(=O)(=O)c1cc2c(cc1C(F)(F)F)NC(Cc1ccccc1)NS2(=O)=O (centres undefined)
inactive: [1] | [2] | [3] | [4] | [5] | [6] | [7] | [8] | [9] | [10]

CCC(=O)Nc1cccc(N)c1
inactive: [1] | [2] | [3] | [4] | [5] | [6] | [7] | [8] | [10]

CC(C)(C)CC(C)(C)N
inactive: [1] | [2] | [3] | [4] | [5] | [6] | [7] | [8] | [10]

CCCC(C)C(=O)O (centres undefined)
inactive: [1] | [3] | [4] | [5] | [6] | [8] | [9] | [10]

Cc1onc(-c2ccccc2)c1-c1ccc(S(N)(=O)=O)cc1
inactive: [2] | [3] | [4] | [5] | [6] | [7] | [8] | [9] | [10]

O=c1[nH]c(=O)n([C@H]2O[C@H](CO)[C@@H](O)[C@@H]2O)cc1/C=C\Br
inactive: [1] | [3] | [4] | [5] | [6] | [8] | [9] | [10]

CCC(C(=O)NC(N)=O)c1ccccc1 (centres undefined)
inactive: [1] | [3] | [4] | [5] | [6] | [8] | [9] | [10]

NC(CS)C(=O)O (centres undefined)
inactive: [1] | [3] | [4] | [5] | [6] | [8] | [9] | [10]

CC(C)COC(=O)c1ccccc1O
inactive: [1] | [2] | [3] | [4] | [5] | [6] | [7] | [8] | [10]

CCCOCC(C)OCC(C)O (centres undefined)
inactive: [1] | [2] | [3] | [4] | [5] | [6] | [7] | [8] | [9] | [10]

OCc1ccccn1
inactive: [3] | [4] | [5] | [6] | [8] | [9] | [10]

CC(CCO)CCCC(C)(C)O (centres undefined)
inactive: [1] | [2] | [3] | [4] | [5] | [6] | [7] | [8] | [10]

CCCCCCOC(=O)c1ccccc1O
inactive: [1] | [2] | [3] | [4] | [5] | [6] | [7] | [8] | [10]

CSc1ccc(C=O)cc1
inactive: [2] | [3] | [4] | [5] | [6] | [7] | [8] | [9] | [10]

C=C(C)[C@@H]1CCC2=CC(=O)C[C@@H](C)[C@]2(C)C1
inactive: [1] | [3] | [4] | [5] | [6] | [7] | [8] | [10]

CCN1CCCC1CNC(=O)c1cc(S(N)(=O)=O)ccc1OC (centres undefined)
inactive: [1] | [2] | [3] | [4] | [5] | [6] | [7] | [9] | [10]
active: [8] 54.5 µM

CC1(C)SC(C)(C)SC(C)(C)S1
inactive: [1] | [3] | [4] | [5] | [6] | [7] | [8] | [10]

O=C(O)CCNC(=O)c1ccc(N=Nc2ccc(O)c(C(=O)O)c2)cc1
inactive: [1] | [2] | [3] | [4] | [5] | [6] | [7] | [8] | [9] | [10]

O=C(O)c1ccccc1-c1ccc(C(F)(F)F)cc1
inactive: [1] | [2] | [3] | [4] | [5] | [6] | [7] | [8] | [10]

CCCCN(CCO)CCO
inactive: [1] | [2] | [3] | [4] | [5] | [6] | [7] | [8] | [10]

CC(=O)NC(Cc1ccccc1)C(=O)O (centres undefined)
inactive: [1] | [2] | [3] | [4] | [5] | [6] | [7] | [8] | [9] | [10]

Nc1cc(C(Cl)=C(Cl)Cl)c(S(N)(=O)=O)cc1S(N)(=O)=O
inactive: [1] | [2] | [3] | [4] | [5] | [6] | [7] | [8] | [9] | [10]

CCN(CC)C(=O)c1ccc(O)c(OC)c1
inactive: [1] | [3] | [4] | [5] | [6] | [7] | [8] | [10]

C1COCCO1
inactive: [1] | [2] | [3] | [4] | [5] | [6] | [7] | [8] | [9] | [10]
